This is a sample that favours compounds with a hit; in the whole collection about 4.3% have one here.
rCAG RNA binder = binders of r(CAG) RNA repeats, primary screen, biochemical, fluorescence. r(CAG) RNA repeat, TO-PRO-1 dye displacement fluorescence. inhibition, % at 3 µM. actives 1.3% (n = 370,000). AID 651821, 2012;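 active means inhibition above the plate cutoff, the mean of all test compounds on that plate plus 3 SD, cut at about 35% in these data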;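 further: higher means more dye released from RNA so lower well fluorescence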
GRIN3A LBD mod = binders of NR3A ligand-binding domain, primary screen, biophysical, differential scanning fluorimetry, uHTS. Tm shift relative to glycine control, % at 25 µM. NR3A LBD differential scanning fluorimetry, Tm shift; 0% = protein alone, 100% = glycine-bound protein. actives 2.5% (n = 340,000);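 active means melting temperature shift of at least 10% of the positive control shift, at one fixed dose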
FAS TE block = FAS thioesterase domain inhibitors, primary screen, biochemical, fluorescence intensity, uHTS; Fatty acid synthase (Homo sapiens), P49327; recombinant FAS-TE, OMFH fluorogenic substrate, fluorescence endpoint; inhibition, % at 15 µM; actives 0.67% (n = 360,000);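 active means compounds whose normalised, plate-corrected inhibition of enzyme fluorescence in the single-dose primary screen is 50% or more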
Target sequence (P49327 whole entry, looked up, the tested form may be a part): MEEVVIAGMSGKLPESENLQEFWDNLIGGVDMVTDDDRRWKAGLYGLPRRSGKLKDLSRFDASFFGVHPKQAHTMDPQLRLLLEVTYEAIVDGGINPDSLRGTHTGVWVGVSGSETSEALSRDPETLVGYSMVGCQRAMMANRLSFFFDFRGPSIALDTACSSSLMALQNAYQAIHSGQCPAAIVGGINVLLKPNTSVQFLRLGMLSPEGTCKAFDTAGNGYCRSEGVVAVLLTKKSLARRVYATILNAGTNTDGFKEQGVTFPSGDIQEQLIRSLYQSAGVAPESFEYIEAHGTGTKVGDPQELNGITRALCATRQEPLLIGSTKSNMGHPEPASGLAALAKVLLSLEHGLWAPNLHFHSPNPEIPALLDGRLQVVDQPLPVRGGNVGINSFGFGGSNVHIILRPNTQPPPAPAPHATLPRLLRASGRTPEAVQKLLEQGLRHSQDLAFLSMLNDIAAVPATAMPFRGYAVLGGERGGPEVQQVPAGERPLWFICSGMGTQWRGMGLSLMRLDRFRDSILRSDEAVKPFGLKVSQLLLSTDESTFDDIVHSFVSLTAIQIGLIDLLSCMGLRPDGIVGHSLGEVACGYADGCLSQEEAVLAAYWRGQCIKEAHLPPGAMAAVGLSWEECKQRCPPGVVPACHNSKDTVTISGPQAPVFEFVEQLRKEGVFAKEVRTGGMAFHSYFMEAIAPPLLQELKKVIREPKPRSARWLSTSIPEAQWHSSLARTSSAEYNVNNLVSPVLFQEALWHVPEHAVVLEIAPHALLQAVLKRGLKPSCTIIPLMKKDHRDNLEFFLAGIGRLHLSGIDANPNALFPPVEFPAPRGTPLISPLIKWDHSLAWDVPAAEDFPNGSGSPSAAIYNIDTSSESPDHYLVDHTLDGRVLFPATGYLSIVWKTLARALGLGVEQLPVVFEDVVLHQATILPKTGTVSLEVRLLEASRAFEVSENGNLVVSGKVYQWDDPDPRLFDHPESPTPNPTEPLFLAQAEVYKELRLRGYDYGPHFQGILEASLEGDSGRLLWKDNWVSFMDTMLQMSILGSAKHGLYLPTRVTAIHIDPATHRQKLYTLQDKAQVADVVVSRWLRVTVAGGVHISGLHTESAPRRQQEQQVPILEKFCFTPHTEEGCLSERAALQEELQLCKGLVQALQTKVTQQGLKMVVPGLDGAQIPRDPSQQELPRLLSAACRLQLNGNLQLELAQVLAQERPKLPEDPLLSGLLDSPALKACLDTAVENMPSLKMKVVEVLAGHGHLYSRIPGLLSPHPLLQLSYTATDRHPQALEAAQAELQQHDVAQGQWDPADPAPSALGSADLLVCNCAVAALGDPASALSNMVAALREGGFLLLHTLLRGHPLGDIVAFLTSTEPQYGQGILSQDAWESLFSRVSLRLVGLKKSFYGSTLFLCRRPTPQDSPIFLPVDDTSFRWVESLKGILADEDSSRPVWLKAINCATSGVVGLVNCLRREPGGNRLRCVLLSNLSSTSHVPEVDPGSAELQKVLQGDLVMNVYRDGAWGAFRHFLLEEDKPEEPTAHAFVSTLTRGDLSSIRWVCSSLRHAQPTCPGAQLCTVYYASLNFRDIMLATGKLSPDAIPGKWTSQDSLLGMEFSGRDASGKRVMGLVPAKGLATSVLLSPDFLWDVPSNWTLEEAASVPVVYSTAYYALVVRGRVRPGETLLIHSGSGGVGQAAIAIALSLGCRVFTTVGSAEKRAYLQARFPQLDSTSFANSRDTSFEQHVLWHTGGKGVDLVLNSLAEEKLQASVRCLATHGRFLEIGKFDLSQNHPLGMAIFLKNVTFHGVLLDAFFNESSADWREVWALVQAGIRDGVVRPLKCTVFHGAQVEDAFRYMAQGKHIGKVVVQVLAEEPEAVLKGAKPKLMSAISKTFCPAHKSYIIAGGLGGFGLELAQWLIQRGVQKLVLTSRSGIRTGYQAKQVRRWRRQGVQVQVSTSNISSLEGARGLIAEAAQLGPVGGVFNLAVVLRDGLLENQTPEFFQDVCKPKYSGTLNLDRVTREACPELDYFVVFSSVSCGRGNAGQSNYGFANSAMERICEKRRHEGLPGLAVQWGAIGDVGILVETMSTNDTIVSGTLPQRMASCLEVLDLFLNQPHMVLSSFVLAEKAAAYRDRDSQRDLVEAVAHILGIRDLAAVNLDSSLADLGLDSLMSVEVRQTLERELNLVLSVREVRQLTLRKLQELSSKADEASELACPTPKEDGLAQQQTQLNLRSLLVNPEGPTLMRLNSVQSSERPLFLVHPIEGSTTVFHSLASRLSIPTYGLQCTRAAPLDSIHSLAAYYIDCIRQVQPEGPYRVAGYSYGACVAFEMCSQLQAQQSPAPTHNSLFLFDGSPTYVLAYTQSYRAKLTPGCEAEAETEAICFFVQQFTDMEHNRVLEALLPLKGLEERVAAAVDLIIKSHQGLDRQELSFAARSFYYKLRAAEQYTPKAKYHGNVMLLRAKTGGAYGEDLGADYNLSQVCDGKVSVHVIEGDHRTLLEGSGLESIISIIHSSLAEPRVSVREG
NadD block = inhibitors of S. aureus NadD, primary screen, biochemical, colorimetric, uHTS. Nicotinate-nucleotide adenylyltransferase NadD (Staphylococcus aureus N315). purified NadD enzyme, colorimetric absorbance read-out. inhibition, % at 20 µM. actives 0.78% (n = 360,000). AID 602399, 2012; in the data active means inhibition above about 26%
Of the large screens only hits and unclear results are named; the others gave an inactive call.

CC(=O)CC[C@H]1CC[C@]2(CCCN(C(=O)C(C)(C)C)C2)O1	none (no result: GRIN3A LBD mod, FAS TE block, NadD block)
O=C(Nc1cc(C(F)(F)F)ccc1Cl)c1ccc(NC(=O)C(F)(F)F)cc1	GRIN3A LBD mod 28
CCOc1ccc(N2C(=O)CC(N(CCc3ccccc3)C(=O)/C=C/C(=O)O)C2=O)cc1 (centres undefined)	none
COc1ccc(NC(=O)Cn2nnc(C(=O)NCc3ccccc3)c2N)cc1Cl	none
Cc1sc2nc3n(c(=O)c2c1C)CCCS3	GRIN3A LBD mod 18
O=S(=O)(c1cccc(Cl)c1)N1CCC(c2nc3ccccc3[nH]2)CC1	GRIN3A LBD mod 27
CCn1c2ccccc2c2cc(NC(=O)COC(=O)c3ccc(O)cc3)ccc21	GRIN3A LBD mod 15
C=CCN1C(C(=O)OC)CN(Cc2cn(Cc3ccc(OC)cc3)nn2)CCS1(=O)=O (centres undefined)	none (no result: GRIN3A LBD mod, FAS TE block, NadD block)
O=C(Nc1ccc(Cl)c(Cl)c1)Nc1nc(-c2ccccc2)cs1	GRIN3A LBD mod 159.9
CCOC(=O)CCC(=O)Nc1ncnc2c1C(c1ccccc1)c1c(ccc3ccccc13)O2 (centres undefined)	none
CN1C(=O)[C@@]2(C3=C(CCCC3=O)OC3=C2C(=O)OC2(CCCCC2)C3)c2ccccc21	none (no result: GRIN3A LBD mod, FAS TE block, NadD block)
COCCCn1c2nc3ccccc3nc2c2c(=O)n(Cc3ccc(Cl)cc3)cnc21	none
CCOC(=O)c1sc(NC(=O)c2cc3n(n2)C(C(F)(F)F)CC(c2ccccc2)N3)c(C(=O)OCC)c1C (centres undefined)	none
COc1ccc(NC(=O)Cn2cc(C#N)c3ccccc32)cc1	none
COc1ccc(NS(=O)(=O)c2cc(NC(=O)c3cnc(C)cn3)ccc2N2CCCC2)cc1	none
Cn1cccc1/C=N/NC(=O)c1cc(-c2cccs2)nc2ccccc12	none
O=C(Nc1ccc(Cl)c(Cl)c1)C1=Cc2ccccc2OC1	GRIN3A LBD mod 19
CC(=O)Nc1cc2c(cc1C(C)=O)OCCO2	GRIN3A LBD mod 13
CCCCNS(=O)(=O)c1ccc2nc(SCC(=O)Nc3sccc3C#N)[nH]c2c1	rCAG RNA binder 37.6, GRIN3A LBD mod 14.4
Oc1cnn(-c2ccccc2)c1	GRIN3A LBD mod 15
COc1cc(NS(=O)(=O)c2ccc(NC(C)=O)cc2)nc(OC)n1	none
CCCCCCc1c[nH]c2ccc(O)c(-c3ccccc3)c12	none (no result: GRIN3A LBD mod, FAS TE block, NadD block)
CCN(c1cccc(C)c1)S(=O)(=O)c1ccc2[nH]c(=O)c(=O)[nH]c2c1	GRIN3A LBD mod 11.1 (no result: rCAG RNA binder)
CC(=O)c1c(C(C)=O)c(C)n(-c2nc(-c3cccs3)c(C)s2)c1C	GRIN3A LBD mod 12
CCC(CC)c1nn2c(N)c(/C=C3\C(C)=Nc4ccccc43)c(=O)nc2s1	GRIN3A LBD mod 13
O=C(Nc1cccc(Cl)c1)OC1CCC12CCC(c1ccccc1)CC2 (centres undefined)	none (no result: GRIN3A LBD mod, FAS TE block, NadD block)
Cc1cccc(NC(=O)c2cc(-c3cc(Cl)ccc3O)n[nH]2)c1	GRIN3A LBD mod 36.0 (no result: rCAG RNA binder)
COc1ccc([C@@H]2[C@@H]3C(=O)N(C(C)(C)C)C(=O)[C@@H]3[C@]3(C)C(=O)N(c4ccc(C)cc4)C(=O)N23)cc1	none
Cn1cc(CCOCc2ccc(Br)cc2)c2ccccc21	none (no result: GRIN3A LBD mod, FAS TE block, NadD block)
Cn1cccc1C(=O)N1CCN(S(=O)(=O)c2ccccc2F)CC1	none (no result: GRIN3A LBD mod, FAS TE block, NadD block)
Cc1cc(N2CCNC[C@H]2C)ccc1N1CCN(Cc2ccccc2)[C@@H](C)C1	none (no result: GRIN3A LBD mod, FAS TE block, NadD block)
COc1ccc(S(=O)(=O)N/N=C/c2ccc(OCCN3CCOCC3)c(OC)c2)cc1	none
CC(C)Nc1nc(-c2ccncc2)nc(-c2ccc(Cl)cc2)c1C#N	GRIN3A LBD mod 10
COC(=O)[C@]12C[C@H](CC(=O)N3CCCCC3)C(=O)N(Cc3ccco3)C1=C[C@H](C(C)(C)C)O[C@@H]2C	none (no result: GRIN3A LBD mod, FAS TE block, NadD block)
Nc1ccc(C(=O)OCc2nc3c(ccc4ccccc43)[nH]2)cc1	GRIN3A LBD mod 27
COc1ccc(C)cc1NC(=O)CSc1nnnn1Cc1ccccc1	GRIN3A LBD mod 14.5
CCN(C(=O)C1CCCN1S(=O)(=O)c1cccnc1)c1ccccc1 (centres undefined)	none (no result: GRIN3A LBD mod, FAS TE block, NadD block)
Cc1cccc(NC(=O)n2ccc3ccc(-c4ccc5cc[nH]c5c4)cc32)c1	none (no result: GRIN3A LBD mod, FAS TE block, NadD block)
COc1ccc(C2=C(CN(C)C)C(c3ccccc3)c3ccccc3O2)cc1 (centres undefined)	GRIN3A LBD mod 11.0
CCOC(=O)c1cc(CN2CCOCC2)oc1-c1ccccc1	GRIN3A LBD mod 10
Cc1cccc(S(=O)(=O)Nc2nc3ccccc3nc2Nc2ccc3c(c2)OCO3)c1	GRIN3A LBD mod 21
O=C(COC(=O)CCc1c[nH]c2ccccc12)NCc1ccccc1	GRIN3A LBD mod 12
COc1ccc(CSc2nnc(SCC(=O)Nc3ccc4c(c3)OCO4)s2)cc1	none (no result: GRIN3A LBD mod, FAS TE block, NadD block)
O=c1[nH]c(C2CCN(S(=O)(=O)c3cccc(C(F)(F)F)c3)CC2)nc2c1nnn2Cc1cccc(F)c1	GRIN3A LBD mod 15.8
CCCCNC(=O)Nc1ccccn1	GRIN3A LBD mod 12.3
O=C1[C@@H](CCc2ccccc2)[C@@H]2c3cc4ccccc4cc3C=NN2[C@@H]2c3cc4ccccc4cc3C=NN12	none (no result: GRIN3A LBD mod, FAS TE block, NadD block)
COC(=O)c1cc(-c2cnc(OC)nc2OC)c(=O)n2c1CCC2	none (no result: GRIN3A LBD mod, FAS TE block, NadD block)
COc1ccccc1NC(=O)c1ccc(S(=O)(=O)N(C)C)cc1	none
CCOC(=O)c1ccc(NC(=O)COc2ccc(-n3cnnn3)cc2)cc1	GRIN3A LBD mod 31
O=C(NC1CCCC1)C(c1ccc(F)cc1)N(Cc1ccc(F)cc1)C(=O)c1ccn[nH]1 (centres undefined)	GRIN3A LBD mod 17
COc1ccc(NC(=O)CN(C)C(=O)c2cn(-c3ccccc3)nc2-c2ccc(Cl)cc2)cc1	GRIN3A LBD mod 27
COC(=O)C1=C(C)N(Cc2ccccc2C(F)(F)F)C(=NCc2cc(OC)c(OC)c(OC)c2)NC1c1ccc(Cl)cc1 (centres undefined)	none (no result: GRIN3A LBD mod, FAS TE block, NadD block)
Brc1cccc(CN2CCN(c3ncc(Cc4ccccc4)cn3)CC2)n1	none (no result: GRIN3A LBD mod, FAS TE block, NadD block)
O=C(Nc1cc(Br)ccc1O)c1cnn2c(C(F)F)cc(C3CC3)nc12	GRIN3A LBD mod 14
CCN(CC)C1=N/C(=C\c2ccc(OC)cc2)C(=O)N1c1ccccc1	GRIN3A LBD mod 12
CN(Cc1ccccc1)C(=O)c1ccc(NC(=O)Cc2ccc(NC(=O)C3CCN(C(=O)CCc4ccccc4)CC3)cc2)cc1	GRIN3A LBD mod 13
COc1ccc(-c2nc(-n3c(C)c(C(C)=O)c(C(C)=O)c3C)sc2C)cc1	none
CCOC(=O)c1c(-c2ccc(C)cc2)csc1NC(=O)C1CCCO1 (centres undefined)	GRIN3A LBD mod 10
C#CCN1CC(N(C)CCOC(=O)CSc2ccccc2)CS1(=O)=O (centres undefined)	none (no result: GRIN3A LBD mod, FAS TE block, NadD block)
COc1ccc(NC(=O)Cn2nnc(C(=O)NCc3ccc(C)cc3)c2N)cc1Cl	GRIN3A LBD mod 17
O=C(N/N=C/c1ccc(OC(=O)c2ccccc2)c([N+](=O)[O-])c1)c1ccc(O)cc1	GRIN3A LBD mod 26
CCn1c(=O)n(CC(=O)NC2CCCC(C)C2C)c(=O)c2ccccc21 (centres undefined)	GRIN3A LBD mod 11.0
NC(=O)CSc1nnc(-c2ccc(S(=O)(=O)N3CCCC3)cc2)n1Cc1ccco1	GRIN3A LBD mod 11 (no result: rCAG RNA binder)

Assay outcomes as filed in PubChem BioAssay.
